# Biological target: FAM117A
# Test: pooled miR-30 sensor sort-seq; sequence = guide strand
# Details: shRNA
# Note: reference of the scale not given here.
row,Sequence,sensor-assay potency score (higher = more potent)
1,TTTTCTAATCCATCCAGCCCTG,-0.672
2,TCACCTTCTAGCTCTTGCCAGG,-1.11
3,TTAACATTCTTCAATTTTGTGT,-0.138
4,TTCTTCAAACACACGCACTTTC,-0.795
5,TGTAGCTATGATTAGGTCGAGG,-1.12
6,TACACACTGACTTTTCTGGGGC,0.0109
7,AAATAGAGTCTCTACATCGATA,-1.34
8,TATACAAACTTCAAACAGCTGC,-0.329
9,TTGTCATTGGTGCAGCAGGTGA,-1.77
10,TTGAAATGGACTTTGTTCTTGT,1.01
11,AACTCGAACATTAACATTCTTC,-0.482

# Biological target: FAM127A
# Test: as above
# Details: shRNA
row,Sequence,sensor-assay potency score (higher = more potent)
1,TCGGTATCGCCGTCAAACGTCT,-1.19
2,ATTGAGGAGGGGGCTCTCCTTC,-1.52
3,ATCGCCGTCAAACGTCTCGGGA,-1.14
4,TCGCCGTCAAACGTCTCGGGAA,-1.08
5,TATCGCCGTCAAACGTCTCGGG,-0.476
6,AAAGACTCGCTTCATCTCGGCC,-1.07
7,TGTAGGAGCCCGTCTGCACGAT,-1.04
8,ATCTCGGCCAGAAAGCCCCGGT,-0.915
9,TTCATCTCGGCCAGAAAGCCCC,-0.891
10,TCGGTCGGTATCGCCGTCAAAC,-1.87
11,TCGCTGGAGAACGTGTTCTCGT,-1.32
